Pf Dd2 inh – qHTS Primary assay for Inhibitors of Plasmodium falciparum Dd2 growth in vitro | Potency, µM (doses to about 28.9 µM), for the others: at the top dose activity, negative = inhibition, actives largely listed as inhibitors | AID 1347417, 2020 | 120,000 tested, 4.3% active | P. falciparum Dd2 growth, SYBR Green, 72 h; active = well fitted inhibition curve with a large enough effect;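 note: plate controls were DMSO vehicle for no effect and reference drug for full effect; nearly all actives have a fitted effect of over 65% in size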
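Infected erythrocytes (Dd2, 0.3% parasitemia, 2.5% hematocrit final) are added to compound in RPMI-1640/Albumax II medium, grown 72 h at 37C in low oxygen, then lysed with saponin/Triton-X containing SYBR Green and read by fluorescence.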
* = called active by the depositor; i = inactive; ! = not active in a repeat; [ ] = another dose, or the depositor's remark. The sample as a whole holds a higher share of hits than the screen did. Potency is the fitted concentration of half-maximal effect.

SMILES	Pf Dd2 inh
O=C(c1cccc(Cl)c1)N1CCC2(C1)C(=O)N(CCc1ccccc1)c1ccccc12 (stereo not drawn)	7.94µM*!
Cc1ccc([C@H]2CN(C(=O)c3[nH]nc(N)c3-c3ccccc3)C[C@@H]2N)o1	6.5%
O=[S+]1([O-])NCC2(CCN(CC3CCOCC3)CC2)Oc2ncccc21	3.4%
COc1ncccc1-c1csc(CN2CCCC(C)(NC(C)=O)C2)c1 (stereo not drawn)	i
CCN1c2cc(C(=O)NCc3cccc(C)c3)ccc2C(=O)N2CCCCC21 (stereo not drawn)	i
CCN1CCN(CCCNC(=O)c2cc3c(=O)n(C)c4ccccc4c3s2)CC1	3.16µM*
COc1cccc(C(=O)N2CCC3(CC2)NC(=O)N(Cc2ccccc2)C3=O)c1OC	8.91µM*
CC[C@@]1(O)CCN(C(=O)CCc2nc(-c3ccncc3)no2)C[C@H]1O	0.8%
Cc1ccc(Nc2c(-c3ccccn3)nc3ccc(Br)cn23)cc1	-4.1%
CCn1c(C)c(C)c2cc(C(=O)NCc3ccc(OC)cc3OC)ccc21	i
CC(=O)NC(CO)C(=O)N1CCc2c(nc(-c3cccnc3)nc2N(C)C)C1 (stereo not drawn)	-2.4%
COc1cccc(CN2CC3(C2)NC(=O)c2ccccc2O3)c1	-4.1%[44.1 µM]
CC[C@@H]1[C@@H](NC(=O)CC2Cc3ccccc3C2)[C@@H]2CCO[C@H]12	-3.2%
CNC(=O)C1(C)CN(Cc2ccccc2)Cc2ccc(N3CCOCC3)nc21 (stereo not drawn)	i
CN(Cc1cccc(C(F)(F)F)c1)C(=O)c1ccccc1	i
CCN(CC)c1ccc(C(=O)NCc2nnc3cc(-c4nc(C5CC5)no4)ccn23)cc1	-13.9%
O=C(c1ccc2c(c1)N(Cc1ccccc1F)C(=O)c1ccccc1S2(=O)=O)N1CCCC1	-12.1%
O=C(COCc1cc(-c2ccco2)on1)Nc1cc(Cl)ccc1O	i
Fc1cncc(N2CC3CCC(C2)N3CC(F)(F)F)c1	24.6%[44.1 µM]
O=C(N1CCOCC1)C1(CCO)CC12CCOCC2 (stereo not drawn)	38.2%
CCC(=O)N1CCC(Oc2ccc(NC(=O)NCc3ccccc3)cn2)C1 (stereo not drawn)	-7.7%
COc1ccc(C)cc1Nc1cc(C)nc(C)n1	3.5%
C[C@]1(CO)[C@H]2Cc3sc(NC(=O)c4ccc(F)cc4)nc3[C@@H](CC(=O)O)[C@]2(C)CC[C@H]1O	-23.9%
CN(CCc1ccccc1)[C@@H]1[C@H](O)[C@H](CO)O[C@@H]1CNS(=O)(=O)c1ccccc1	-9.4%
NS(=O)(=O)c1ccc(C(=O)N2CCC(CO)(CN3CCCC3)CC2)cc1	1.6%
SMILES	Pf Dd2 inh
CCc1ccc(NC(=O)CN(c2ccc(OC)cc2)S(=O)(=O)c2c(C)[nH]c(=O)[nH]c2=O)cc1	64.4%
CCN1CCN(c2cc(C)c3cc(NC(=O)/C=C/c4ccc(OCCC(C)C)cc4)ccc3n2)CC1	1.12µM*
COC(=O)c1ccc(-c2nc(-c3ccc(OC)c(OC)c3)no2)cc1	58.6%
Cc1cc(C[C@@H]2COC[C@@H]2NC(=O)c2ccc(CSc3ncccn3)o2)on1	-7.1%
O=C1C[C@@H]2CCN(C(=O)c3ccccc3)C[C@@H]2CCN1CCN1CCOCC1	-11.5%[44.1 µM]
COc1ccc(CNC(=O)c2c3c(nc4ccccc24)C(=O)N(C2CCCCC2)C3)cc1	i
Cc1ccc2oc(=O)c3cnn(CC(=O)Nc4ccc(Br)cc4C)c3c2c1	-6.0%
COc1ccccc1[C@H]1CN(C(=O)C2[C@H]3CNC[C@@H]23)[C@@H]2C3CCN(CC3)[C@H]12 (stereo partly drawn)	-1.3%
Cc1ccc(CNS(=O)(=O)c2cc3c(cc2Cl)NC(=O)CO3)o1	i
CN1C[C@@H](NC(=O)Nc2ccc(Cl)cc2)C[C@H]1c1nc(-c2ccc(F)cc2)no1	14.1µM*
COc1ccccc1NC(=O)Cn1c(C)ccc(NS(=O)(=O)c2ccccc2)c1=O	1.41µM*
Cc1ccc(C)c(N2CCN(C(=O)C(CC(C)C)NS(=O)(=O)c3ccc4nc(C)sc4c3)CC2)c1 (stereo not drawn)	7.94µM*
CC(=O)Nc1ccc(CN2CCCC3(COc4ccccc4S(=O)(=O)N3)C2)cc1 (stereo not drawn)	-18.8%
CCc1ccc(NC(=O)c2ccc(F)c(S(=O)(=O)N(C)C3CCCCC3)c2)cc1	11.2µM*
COc1cccc(CN2CCc3c(cc(C(=O)N(C)C)n3C)C2)c1	-15.5%
CCC(=O)N1Cc2ccccc2CC2(CCCN2Cc2ccc(OC)cc2)C1 (stereo not drawn)	-6.4%
CCOC(=O)C1CCCN(C(=O)CC(c2ccc3c(c2)OCO3)c2cn(CC)c3ccccc23)C1 (stereo not drawn)	7.08µM*
COc1cc2c(=O)c(C(=O)c3ccc(C)c(C)c3)cn(Cc3ccccc3)c2cc1OC	12.6µM*
COc1ccc(-c2ccc3ncc(Nc4cccnc4OC)n3n2)cc1OC	-6.4%[44.1 µM]
COc1ccc(N2CCN(CC(O)COc3ccc(C)c(C)c3)CC2)cc1 (stereo not drawn)	22.8%
COCC(=O)N(C)Cc1cccn1C	17.9%[44.1 µM]
COC(=O)c1ccccc1NC(=O)Cn1nnc(-c2ccc(OC)cc2)n1	5.7%
CCOC(=O)C1CCN(CC(=O)Nc2cc(C)c3c(=O)oc4ccccc4c3n2)CC1	22.0%
CCn1cc(C(=O)NCc2ccccc2Cl)c(=O)c2cc(S(=O)(=O)N3CCc4ccccc4C3)ccc21	10µM*
CCc1ccc(NC(=O)c2cc(S(=O)(=O)N3CCCCC3)c[nH]2)cc1	10.1%
SMILES	Pf Dd2 inh
C=CCn1cc2c3c(cccc31)[C@H](CC(C)C)N[C@H](C(=O)NCc1ccccn1)C2	11.2µM*
CCc1ccc(CNC(=O)Cc2ccc(NC(=O)N3CCSc4ncccc43)cc2)cc1	i
Cc1ncncc1C(=O)N1CCOC(CC(c2ccccc2)c2ccccc2)C1 (stereo not drawn)	-16.6%
CCN1c2cc(C(=O)Nc3cc(OC)c(OC)c(OC)c3)ccc2C(=O)N2CCCC21 (stereo not drawn)	-6.3%
O=C(Nc1cnc(-c2cccc(Cl)c2)nc1)c1ccsc1	i
COc1ccc(-c2nc3nccc(-c4ccco4)n3n2)c(OC)c1	-29.0%
Cc1ccc(NC(=O)N2C[C@@H](F)C[C@H]2C(=O)N2CCCCC2)cc1Cl	-12.6%
O=C1NC(=NC2CCCC2)C2(CCN(CC3CC3)C2)N1c1cccnc1 (stereo not drawn)	-12.0%
COc1ccc(NC(=O)C(=O)NCCc2ccc(OC)c(OC)c2)c(OC)c1	-16.1%
CC1=C[C@@H](CNC(=O)C2CCCCC2)[C@H](C(C)C)C[C@H]1Cc1nc2ccccc2n1C	10µM*
CCc1cccc2c(C(CC(=O)NCCOC)c3ccc(OC)c(OC)c3)c[nH]c12 (stereo not drawn)	-19.6%
CC(C)C[C@@H]1N[C@H](C(=O)NCCN2CCOCC2)Cc2cn(Cc3ccccn3)c3cccc1c23	i
O=C(c1ccc(N2CC3CC(C2)[C@H]2CCCC(=O)N2C3)nc1)N1CC=C(c2ccccc2)CC1 (stereo partly drawn)	i
CCCCCNC(=O)Cc1csc2nc(C)c(-c3cc(C)n(-c4ccccc4F)n3)c(=O)n12	i
CC(C)(C)NC(=O)C[C@@H]1CCNC[C@@H]1Cc1cc(-c2ccc(C(C)(C)C)cc2)on1	3.98µM*
CCOC(=O)c1ccc(NC(=O)CCCc2nc(-c3cc(OC)c(OC)c(OC)c3)no2)cc1	12.6µM*
CCN(CC)C(=O)c1sc2c(c1C)c(=O)n(-c1ccc(C)c(C)c1)c(=O)n2Cc1cc(=O)n2c(C)cccc2n1	-7.1%
Cc1cccc(CN2CCCCC23Cc2ccccc2CNC3=O)n1 (stereo not drawn)	10µM*
